Shown are actives, neighbours in structure and some others; about 4.2% of the full set was active somewhere.
TIM10 inh: TIM10 yeast growth inhibition; S. cerevisiae TIM10 strain growth, BacTiter-Glo luminescence, 24 h; inhibition, % at 10 µM; 1.4% of 330,000 active; AID 463195;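 active means inhibition of 40% or more at the single tested concentration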;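 further: wild-type TIM10 isogenic control strain grown at permissive 25 °C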
NALP1 yeast inh: inhibitors of NALP1 inflammasome in yeast; S. cerevisiae NALP1/ASC/caspase-1 growth, X-gal OD620, 72 h; inhibition, % at 10 µM; 0.61% of 280,000 active; AID 2071; in the data active means inhibition mostly above about 24%, no sharp cut-off; inactive means mostly below about 32%
tim23-1 inh: tim23-1 yeast growth inhibition; S. cerevisiae tim23-1 growth, BacTiter-Glo luminescence, 24 h; inhibition, % at 20 µM; 1.3% of 330,000 active; AID 463212;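 active means growth inhibition of the mutant yeast at or above 50%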;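 further: temperature-sensitive mutant grown at 25 °C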
V-ATPase pHluor: yeast V-ATPase proton transport regulation by pHLuorin | S. cerevisiae, pHLuorin cytosolic pH fluorescence | response, % at 10 µM | 0.37% of 350,000 active; in the data active means response mostly above about 7.3%, no sharp cut-off; inactive means mostly below about 5.4%; further: actives read high
NLRP3 yeast inh: inhibitors of NALP3 inflammasome in yeast. Yeast reconstituted NLRP3/ASC/caspase-1, beta-gal luminescence, 24 h. inhibition, % at 10 µM. 0.39% of 330,000 active. AID 2825;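 active means inhibition of 50% or more; inactive means inhibition below 50%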
tim10-1 inh: tim10-1 yeast growth inhibition | inhibition, % at 20 µM | AID 463190 | S. cerevisiae tim10-1 ts strain growth, BacTiter-Glo, 24 h | 2.2% of 330,000 active;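 active means inhibition of at least 40%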;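 further: mutant grown at 25 °C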
NALP3 yeast conf: NALP3 inhibition confirmation in yeast; 81% of 1,300 active; yeast expressing human NALP3, luminescence; inhibition, % at 10 µM; shares compounds with NLRP3 yeast inh; in the data active means inhibition above about 48%
Casp1-ASC yeast: active in yeast caspase-1-ASC counter-screen for NALP3 inhibitors; shares compounds with NLRP3 yeast inh; yeast expressing Caspase-1-ASC, luminescence counter screen; inhibition, % at 10 µM; 66% of 1,000 active; AID 488784
NALP3 yeast rt: confirmation retest of NALP3 inhibitors in yeast; yeast expressing human NALP3, luminescence read-out; shares compounds with NLRP3 yeast inh; inhibition, % at 10 µM; 53% of 1,000 active
tim10-1 confirm: confirmation of tim10-1 mutant yeast growth inhibitors. shares compounds with tim10-1 inh. S. cerevisiae tim10-1 ts strain growth, BacTiter-Glo, 24 h. inhibition, % at 20 µM. 56% of 7,400 active;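 active means inhibition of yeast growth at or above a set limit in either of two repeat tests at 20 µM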;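 further: tim10-1 mutant grown at permissive 25 °C to find synthetic lethal compounds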
tim10 confirm: confirmation of TIM10 yeast growth inhibitors | inhibition, % at 10 µM | 63% of 4,600 active | shares compounds with TIM10 inh | S. cerevisiae tim10 strain growth, BacTiter-Glo luminescence, 24 h | AID 463215;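 active means inhibition of yeast growth at or above a set limit in either of two replicates at 10 µM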; further: this counterscreen used the strain with wild-type TIM10
tim23-1 conf: confirmation of tim23-1 mutant yeast growth inhibitors; shares compounds with tim23-1 inh; S. cerevisiae tim23-1 growth, BacTiter-Glo luminescence, 24 h; inhibition, % at 20 µM; 83% of 4,400 active;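 active means inhibition above about 39% in either of two replicate wells at 20 µM, limit read from the data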;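 further: temperature-sensitive tim23-1 mutant grown at 25 °C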
V-ATPase pH SP: modulates yeast V-ATPase proton transport | S. cerevisiae pHLuorin cytosolic pH | shares compounds with V-ATPase pHluor | response, % at 10 µM | AID 602197 | 2% of 980 active; in the data active means response above about 24%
Of the large screens only hits and unclear results are named; the others gave an inactive call (follow-up assays come after a bar, where shown). Unless noted, no stated cut-off is given here; in the data, active means inhibition above about 50%; inactive means the rest.

NNC(=O)c1c[nH]c2ccc(OCc3ccccc3)cc12	none (no result: NALP1 yeast inh)
Cc1cn(CCOc2ccc(Cl)cc2)c(=O)[nH]c1=O	none
Cc1ccc(-c2cc(N)n(-c3ccc(C)cc3)n2)cc1	none
Cc1ccc(C)c(NC(=S)N/N=C2/CCCCc3ccccc32)c1	TIM10 inh 44.6, tim23-1 inh 56.6, tim10-1 inh 54.3 | tim10-1 confirm 35.1 | tim10 confirm inactive | tim23-1 conf 43.8
COC(=O)Cc1c(C)[nH]n(-c2cc(Cl)cc(Cl)c2)c1=O	tim23-1 inh 70.0, tim10-1 inh 45.0 | tim10-1 confirm 37.2 | tim23-1 conf 63.1
COc1ccc(C2=CC(=O)N(Nc3ccccc3)C2=O)cc1	TIM10 inh 54.4, tim23-1 inh 81.2, tim10-1 inh 48.5 (no result: V-ATPase pHluor) | tim10-1 confirm 50.3 | tim10 confirm 55.3 | tim23-1 conf 77.2
O=C(Oc1c(CN2CCOCC2)cc(Cl)c2cccnc12)c1cccs1	TIM10 inh 41.5, tim10-1 inh 46.9 | tim10-1 confirm 40.9 | tim10 confirm inactive
CCC1CSC(Nc2ccc(C(=O)/C=C/c3cccc(C)c3)cc2)=N1 (configuration not stated)	TIM10 inh 62.4, tim10-1 inh 57.5 | tim10-1 confirm 44.3 | tim10 confirm 62.1
CCC(C)NS(=O)(=O)c1ccc(NC(=O)c2cccs2)cc1 (configuration not stated)	none
O=S1(=O)C=C(SCCN2CCCCC2)c2ccccc21	none | V-ATPase pH SP inactive
Cc1ccc(/C(N)=N/OC(=O)c2cccc(F)c2)cc1	TIM10 inh 76, tim23-1 inh 70, tim10-1 inh 64 | tim10-1 confirm 48 | tim10 confirm 79 | tim23-1 conf 40
Cc1cccc(NC(=O)/C(C#N)=C/c2ccccc2Cl)n1	TIM10 inh 42, tim23-1 inh 71, tim10-1 inh 52 | tim10-1 confirm inactive | tim10 confirm 32 | tim23-1 conf 62
CCOC(=O)c1cccc(C(=O)OCC)n1	none | V-ATPase pH SP inactive
S=C1NC(c2ccccc2)=CC(c2ccccc2)N1 (configuration not stated)	none
O=c1[nH]c(C2CCN(S(=O)(=O)c3ccccc3C(F)(F)F)CC2)nc2c1nnn2Cc1cccc(F)c1	none
COc1cc2c3c(c1)C(C)=CC(C)(C)N3C(=O)C2=O	tim23-1 inh 56.7, tim10-1 inh 41.3 | tim10-1 confirm inactive | tim23-1 conf 57.3
COC(=O)COc1ccc(-c2ccc(F)cc2)cc1C=O	TIM10 inh 74, V-ATPase pHluor 6.2, NLRP3 yeast inh 56, tim10-1 inh 62 | NALP3 yeast conf 55 | Casp1-ASC yeast 58 | NALP3 yeast rt inactive | tim10-1 confirm 65 | tim10 confirm 80 | V-ATPase pH SP inactive
CC(C)(C)C(C(=O)n1cccc1C#N)c1ccccc1 (configuration not stated)	none (no result: NALP1 yeast inh)
O=C(NC(=S)Nc1ccccc1N1CCCC1)c1cccc(F)c1	TIM10 inh 52.1, tim10-1 inh 52.0 | tim10-1 confirm inactive | tim10 confirm 48.3
NC(=S)N/N=C/c1coc2ccc(F)cc2c1=O	none (no result: NALP1 yeast inh)
Cc1cccc(C)c1NC(=O)CNC(=O)c1ccccc1	none
CCCS(=O)(=O)c1nc(S(=O)(=O)c2ccc(C)cc2)c(N2CCC3(CC2)OCCO3)s1	none
COc1ccccc1C(=O)NNC(=O)C1CCCO1 (configuration not stated)	none
O=C(Cn1nc(C(=O)O)c2ccccc2c1=O)Nc1ccc2c(c1)C(=O)c1ccccc1C2=O	none (no result: V-ATPase pHluor)
CCOC(=O)N=Nc1c2ccccc2c2nc3no[nH]c3nc12	TIM10 inh 86, tim23-1 inh 55, V-ATPase pHluor 22, NLRP3 yeast inh 86, tim10-1 inh 76 | NALP3 yeast conf 92 | Casp1-ASC yeast 72 | NALP3 yeast rt 62 | tim10-1 confirm 81 | tim10 confirm 96 | tim23-1 conf 81 | V-ATPase pH SP 118
Cc1ccc(Nc2n[nH]c(=S)s2)cc1	none (no result: TIM10 inh, NALP1 yeast inh, tim23-1 inh, NLRP3 yeast inh, tim10-1 inh)
O=C(CCNc1ccccc1)c1ccc2c(c1)OCO2	NLRP3 yeast inh 56 | NALP3 yeast conf 64 | Casp1-ASC yeast 64 | NALP3 yeast rt inactive
Cc1cccc(N2CCN(S(=O)(=O)c3ccc4c(c3)NC(=O)C(C)S4)CC2)c1C (configuration not stated)	tim23-1 inh 54.7, tim10-1 inh 50.4 | tim10-1 confirm inactive | tim23-1 conf inactive
CCCC(=O)OCC(=O)Nc1ccc([N+](=O)[O-])cc1C#N	none
Cc1cc(Cl)ccc1OCCNC(=S)NC(=O)c1cccnc1	none
CC(OC(=O)C1=COCCO1)C(=O)NC(C)c1ccc(Cl)cc1Cl (configuration not stated)	none (no result: NALP1 yeast inh)
c1coc(C2=Nc3cccc4cccc(c34)N2)c1	TIM10 inh 48.7, tim10-1 inh 47.4 | tim10-1 confirm inactive | tim10 confirm inactive
CCOc1ccc(N2C(=O)CNC2=S)cc1	none
COc1cc(OC)c(NS(=O)(=O)c2cc3[nH]c(=O)c(=O)[nH]c3cc2C)cc1Cl	none
Cc1ccc(-n2nc3c(c2NC(=O)c2cc4ccccc4o2)CS(=O)(=O)C3)cc1	tim23-1 inh 51, tim10-1 inh 40 | tim10-1 confirm inactive | tim23-1 conf 47
CC1C/C(=C/c2ccncc2)C(=O)/C(=C/c2ccncc2)C1 (configuration not stated)	TIM10 inh 84, tim10-1 inh 44 | tim10-1 confirm 39 | tim10 confirm 89
O=C(C[n+]1cn(C(F)F)c2ccccc21)c1ccc(Br)cc1	TIM10 inh 72.0, tim23-1 inh 54.7, tim10-1 inh 64.1 | tim10-1 confirm 65.3 | tim10 confirm 64.6 | tim23-1 conf inactive
O=C(CN1CCCCCCC1)Nc1cc(Cl)cc(Cl)c1	NLRP3 yeast inh 51 | NALP3 yeast conf inactive
Cc1cc(C)c2c(CCl)cc(=O)oc2c1	TIM10 inh 42, tim23-1 inh 62, tim10-1 inh 49 (no result: NALP1 yeast inh) | tim10-1 confirm 40 | tim10 confirm 40 | tim23-1 conf 53
COC(C/C=C\[C@@H](O)[C@@H](C)OCc1ccccc1)OC	none (no result: NALP1 yeast inh)
Cc1ccc(OCC(=O)NC(=S)Nc2ccc(Br)cn2)cc1C	none
Oc1ccccc1-c1cc(-c2cccc(F)c2)n[nH]1	tim23-1 inh 64, tim10-1 inh 41 | tim10-1 confirm inactive | tim23-1 conf 52
O=C1C(C2=C(O)c3ccccc3C2=O)=Nc2ccccc21	TIM10 inh 56, tim23-1 inh 62, tim10-1 inh 51 | tim10-1 confirm inactive | tim10 confirm 54 | tim23-1 conf 73

High-throughput results as filed in PubChem.
